This is an account of results in ChEMBL document CHEMBL1157539, “Thousands of chemical starting points for antimalarial lead identification” (Nature, 2010).

Structures are written as SMILES.

In the assay the test system is HepG2. The assay is described as follows: GSK_TCMDC: Percent inhibition of human HepG2 cell line. Test compounds present at 10uM. Format: functional.
On to `CCCNC(=O)c1cncc(-c2cccc(CNC3Cc4ccccc4C3)c2)c1.O=C(O)C(F)(F)F`, for which the Inhibition (usually the drop in the measured response relative to a control, in per cent) came out at 0%.

In turn, `C#CCN(Cc1cc2c(=O)[nH]c(N)nc2cc1C)c1ccc(C(=O)N[C@@H](CCC(=O)O)C(=O)O)cc1` showed an Inhibition of 28%.

The compound `Cc1nc2nc(N)nc(N)c2c(C)c1Cc1cccc(C(N)=O)c1.Cl` returned an Inhibition of 59%. `COc1cc(C2CCN(CCCCNC(=O)c3ccc(NC(=O)c4ccc(Cl)c(Cl)c4)cc3)CC2)ccc1OC(C)C` registered an Inhibition of 45%.

`COc1cc2c(cc1OCCN1CCC(N3CCCCC3)CC1)N(C(=O)/C=C/c1ccccc1Cl)CC2`: the Inhibition is listed as 36%. `O=S(=O)(c1ccc(Oc2ccccc2)cc1)N(CCC(O)(C(F)(F)F)C(F)(F)F)Cc1cccc(O)c1` displayed an Inhibition of 0%. In the case of `CN1CCN(CCCN(Cc2csc(-c3ccc(CNCc4ccccc4)cc3)n2)C(=O)c2cc(F)cc(F)c2)CC1.O=C(O)C(F)(F)F`, the Inhibition turned out to be 60%.

Compound `CS(=O)(=O)N(c1cccc(F)c1)c1cc(C(=O)N[C@@H](Cc2ccccc2)[C@H](O)CNCc2cccc(C(F)(F)F)c2)cc(N2CCCC2=O)c1.O=CO` had an Inhibition of 14%. In turn, `CC(C)(C)OC(=O)C1CCCN(Cc2ccc(-c3cccc(-c4nc5ccccc5[nH]4)c3)cc2)C1.O=C(O)C(F)(F)F` (stereo not given) had an Inhibition of 37%.

For the compound `COc1ccc2ccc(OC)c(CNCCCCCCNCc3c(OC)ccc4ccc(OC)cc34)c2c1.CS(=O)(=O)O`, the Inhibition worked out at 100%.

Regarding `CN(C)CCOc1ccc(-c2cc(-c3ccc(Cl)c(O)c3)c(-c3ccnc(N)n3)o2)cc1`, the Inhibition amounted to 43%.

The compound `CCOC(=O)CCCc1cc(NC2CCN(C)CC2)nc(Nc2ccc(C)cc2)n1` came in with an Inhibition of 35%. The compound `CCOc1cc(-c2nnc3[nH]c(=O)n(C)c(=O)c3n2)ccc1OC(C)C` had an Inhibition of 15%. For `CC(C)C(=O)NC(c1ccc(N(C)C)cc1)c1cc(Cl)c2cccnc2c1O` (stereo not given) the value was 61%; for `CCCN1CCN(c2ccc(NS(=O)(=O)c3ccc(C(=O)Nc4ccc(Cl)cc4)cc3)cc2)CC1.O=C(O)C(F)(F)F`, 4%; for `CCN(CC(C)O)C(=O)c1ccc(-c2ccc(-c3nc4cccc(C)c4[nH]3)cc2)cc1` (stereo not given), 18%. For `Cc1c(N)ccc2[nH]c(-c3ccc(N)cc3)nc12`, the Inhibition is 0%.

`CCCc1cc(Cc2cnc(N)nc2N)ccc1OCCCCCC(=O)OCC`: the Inhibition stood at 0%. To `CC(C)c1ccc(NC(=O)NCC2CCCN(CCCCCNC(=O)/C=C/c3ccc(Cl)c(Cl)c3)C2)cc1` (stereo not given) belongs 87%; to `Cc1[nH]c(C)c(Cc2ccc(Oc3ccc(OC(F)(F)F)cc3)cc2)c(=O)c1Br`, 29%; to `CCCN1CCC(NCc2cn(C)nc2-c2ccc(Oc3ccccc3)cc2)CC1`, 34%. As to `CC(=O)Nc1ccc(C(=O)Nc2ccc(-c3cccc(-c4nc5cc(F)ccc5[nH]4)c3)cc2)cn1`, the Inhibition worked out at 13%. In the case of `COc1cccc(CN2CCC(N3CCc4cc(NC(=O)c5cc(C)on5)ccc43)C2)c1OC` (stereo not given), the Inhibition is 9%. The compound `Cc1ccc(Sc2ccc(NC(=O)CN3CCN(C(=O)c4ccco4)CC3)cc2)cc1C` yielded an Inhibition of 14%.

The compound `O=C(Nc1ccc(Cl)cc1)Nc1ccc2nonc2c1` yielded an Inhibition of 0%. For the compound `O=C(NCCCCN1CCC(c2ccc3ccccc3c2)CC1)c1ccc(NC(=O)c2ccc(Cl)cc2)cc1`, the Inhibition is listed as 24%. `CC(=O)NC1=NC(C)(C)N(OCc2ccc(Cl)c(Cl)c2)C(NC(C)=O)=N1` had an Inhibition of 68%. For `CN(C)c1ccc(CN2CCC(CNC(=O)c3cc(-c4cccc(C(F)(F)F)c4)cs3)C2)cc1.O=C(O)C(F)(F)F` (stereo not given) the value was 39%; for `Clc1cc(Nc2ncnc3sc(C#C[C@H]4CCCN4)cc23)ccc1OCc1cccnc1Cl.O=C(O)C(F)(F)F`, 9%. As to `CC(C)C[C@H](NC(=O)c1cc2ccccc2s1)C(=O)N[C@H]1CCN(Cc2ccc(OC3CCN(C)C3)c(Cl)c2)C1.O=C(O)C(F)(F)F` (stereo not given in full), the Inhibition is 68%. `Cl.O=[N+]([O-])c1ccc(-c2nc3cc(C4=NC5CCCCC5N4)ccc3[nH]2)cc1` (stereo not given) registered an Inhibition of 0%.

The compound `CCOc1c(CNCCCNc2cc(O)c3ccccc3n2)cc(Br)cc1OC` yielded an Inhibition of 10%. As to `COc1cccc2sc(N3CCN(C(=O)c4ccc([N+](=O)[O-])o4)CC3)nc12`, the Inhibition came out at 0%. For `Cl.O=C(CCCCCCc1ccccc1)Nc1ccc2nc3c(c(NCc4ccccc4)c2c1)CCCC3`, the Inhibition worked out at 19%.

`CCCCCCNC(=O)C1Cc2c([nH]c3ccc(Br)cc23)C2(CCN(CCc3ccccc3)CC2)N1` (stereo not given): the Inhibition was determined as 36%. Compound `CCC(C)NC(=O)CN1CN(c2ccccc2)C2(CCN(C(=O)c3ccc(C(C)(C)C)cc3)CC2)C1=O` (stereo not given) yielded an Inhibition of 0%. With `O=C(NCc1cccc2ccccc12)C(c1cc2ccccc2o1)N1CCN(C(c2ccccc2)c2ccccc2)CC1` (stereo not given), the Inhibition came out at 0%. For the compound `Cc1cc(N2CCC(NS(=O)(=O)c3ccc(F)cc3)CC2)nc(Nc2cccc(C#N)c2)n1.O=C(O)C(F)(F)F`, the Inhibition is 20%. `CC(=O)N1N=C(c2cccs2)Sc2c1nc(-c1ccc(Cl)cc1)n2C(C)=O` had an Inhibition of 3%. For `CN(C)CCOc1ccc(N2CCN(CCCCNC(=O)c3ccc(/C=C/c4cc(Cl)cc(Cl)c4)cc3)CC2)cc1` the value was 97%.
